Among the data in PubChem BioAssay (NCATS) are Potency values, retold here.

Inconclusive results are not listed. A call without a number means that no potency is given here. Calls of active or inactive are those of the source. Calls come from the whole dose curve; as a rule, active = well fitted inhibition curve with a large enough effect; inconclusive = small, poorly fitted or top-dose-only effect; inactive = flat fitted curve, though single readings scatter.

Glutathione peroxidase 1 (Homo sapiens), sequence (P07203 whole entry, looked up): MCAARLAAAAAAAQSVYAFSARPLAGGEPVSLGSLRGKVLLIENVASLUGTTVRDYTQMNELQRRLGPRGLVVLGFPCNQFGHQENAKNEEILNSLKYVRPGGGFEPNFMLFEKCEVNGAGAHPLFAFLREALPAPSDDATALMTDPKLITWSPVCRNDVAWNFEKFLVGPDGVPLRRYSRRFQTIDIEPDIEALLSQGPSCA

The assay addresses Glutathione peroxidase 1 (Homo sapiens) (UniProt P07203). The assay is described as follows: Primary qHTS Assay for Inhibitors of Recombinant Selenoprotein Glutathione Peroxidase 1 (GPX1) (AID 1845191). Note: nearly all actives have a fitted effect of over 65% in size. The note with it: recombinant GPX1, GR-coupled NADPH fluorescence, 15 min; series mostly up to 48.8 µM. From the text:
Assay Provider: Elias S.J. Arner MD PhD.
Department of Medical Biochemistry and Biophysics
Karolinska Institutet, Solna, Stockholm, Sweden
Selenoprotein glutathione peroxidases (GPX), like the ubiquitously expressed GPX1 and the ferroptosis modulator GPX4, enact their antioxidant activities by reducing hydroperoxides using glutathione. […] GPX1 and GPX4 inhibitors have thus shown promise as anti-cancer agents. Existing inhibitors are often promiscuous, or modulate GPX activity only indirectly, so novel direct inhibitors identified through screening against GPX1 and GPX4 could be valuable. Here, we developed optimized glutathione reductase (GR)-coupled GPX assays for the biochemical high-throughput screen (HTS) of almost 12,000 compounds with known mechanisms of action. Initial hits were triaged using a GR counter-screen, assessed for isoform specificity using a separate GPX2 assay, and were assessed for general selenocysteine-targeting activity using a thioredoxin reductase (TXNRD1) assay. With this suite of assays, we identified novel GPX1/GPX2- and GPX4-specific inhibitors and can here present a validated pipeline for future discovery research for selenoprotein-targeting agents.
SEQUENCE No. (e.g., 1, 2, 3, etc.); […] (e.g., Cells, Incubation, Reagent, etc.); VALUE; DESCRIPTION.
1; Reagent 1; 3 uL; GPx1 enzyme or no enzyme control in 1536-well, black, solid Greiner assay plate.
2; Compound; 25 nL; Kalypsis pin tool (Wako USA) equipped with a 1536-well pin head.
3; Incubation; 30 min; room temperature.
4; Reagent 2; 1 uL; 10 nM GPX1, 1 mM GSH, 0.5 mM CHP, 0.5 mM NADPH, 100 nM GR, 0.01% BSA substrate
5; Detection; Fluorescence; ViewLux microplate reader, excitation 340 nm and emission 450 nm.
6; Incubation; 15 min; room temperature.
7; Detection; Fluorescence; ViewLux microplate reader, excitation 340 nm and emission 450 nm.
NOTES (numbers refer to Sequence numbers above)
1. 3 uL of 16.66 nM GPX1 and 0.016% BSA in assay buffer (50 mM Tris-HCl, 2 mM EDTA (pH 7.5), 150 mM NaCl) was added to columns 3-48 of 1536-well assay plates using a BioRAPTR Flying Reagent Dispenser (Let's Go Robotics (LGR), Carlsbad, CA). A no-enzyme control (0.01% BSA in TES assay buffer) was added to columns 1-2.
2. 25 nL of test compounds and DMSO controls were added to each well with a pin tool (Kalypsys).
3. The assay plates were incubated for 30 minutes at room temperature.
4. 1 uL of master mix (500 nM glutathione reductase (GR), 5 mM reduced glutathione (GSH), 2.5 mM NADPH in assay buffer) was added. 1 uL of cumene hydroperoxide (CHP) ([2.5 mM] in 50% EtOH) was then added within 5 minutes to initiate the reaction. Final concentrations were: 10 nM GPX1, 1 mM GSH, 0.5 mM CHP, 0.5 mM NADPH, 100 nM GR, 0.01% BSA.
5. Initial fluorescence readout (t=0) at 340/450 nm was measured using a ViewLux multimodal detector (PerkinElmer, Waltham, MA).
7. Endpoint fluorescence readout (t=15) at 340/450 nm was measured 15 min after room temperature incubation.
Take `CN(C)CCC[C@@]1(c2ccc(F)cc2)OCc2cc(C#N)ccc21`: the Potency entry was “inactive”. `O=C(O)CCNC(=O)c1ccccc1`: the Potency entry is “inactive”.

As to `Cc1ccccc1OCC(O)CO` (stereo not given), the Potency entry is “inactive”. Regarding `FC(F)(F)C(F)(F)C(F)(F)C(F)(F)C(F)(F)C(F)(F)C(F)(F)C(F)(F)Br`, the Potency entry was “inactive”. As for `Cn1c(=O)c2[nH]c(Br)nc2n(C)c1=O`, the Potency result was “inactive”. As for `CCCN(CCc1cccs1)[C@H]1CCc2c(O)cccc2C1`, the Potency entry is “inactive”. Turning to `CN(C)CCOC(=O)C(c1ccccc1)C1(O)CCCC1` (stereo not given), the Potency entry was “inactive”. `COc1cc([C@H]2Oc3cc([C@H]4Oc5cc(O)cc(O)c5C(=O)[C@@H]4O)ccc3O[C@@H]2CO)ccc1O`: the Potency entry was “inactive”. As for `OC1C(O)C(O)C(O)C(O)C1O` (stereo not given), the Potency entry is “inactive”. Turning to `O=C(Nc1ccc([N+](=O)[O-])cc1)Nc1ccc([N+](=O)[O-])cc1`, the Potency entry was “inactive”. `CC(CNC1CCCCC1)OC(=O)c1ccccc1` (stereo not given): the Potency result is “inactive”.

As to `Clc1cccc(C(c2ccc3nc[nH]c3c2)n2ccnc2)c1` (stereo not given), the Potency entry was “inactive”. As for `CC1CCc2c(N3CCC(O)CC3)c(F)cc3c(=O)c(C(=O)O)cn1c23` (stereo not given), the Potency entry was “inactive”.

`CN1CCC(OC(c2ccccc2)c2ccccc2)CC1`: the Potency result is “inactive”.

With `CC[C@]12CCCN3CCc4c(n(c5ccccc45)C(=O)C1)[C@@H]32`, the Potency result was “inactive”. In the case of `O=C1[C@H](CC[C@H](O)c2ccc(F)cc2)[C@@H](c2ccc(O)cc2)N1c1ccc(F)cc1`, the Potency entry is “inactive”.

In the case of `CC(O)Cn1cnc2c1c(=O)n(C)c(=O)n2C` (stereo not given), the Potency entry was “inactive”. Turning to `CC[C@H](c1ccc(O)cc1)[C@@H](CC)c1ccc(O)cc1`, the Potency entry was “inactive”. Turning to `NC(=O)c1ccccc1O`, the Potency entry is “inactive”.

Take `CC(C)[C@@H]1CC[C@@H](C)CC1=O`: the Potency entry was “inactive”. As for `CC(=O)O[C@]1(C(C)=O)CC[C@H]2[C@@H]3C=C(C)C4=CC(=O)CC[C@]4(C)[C@H]3CC[C@@]21C`, the entry is “inactive”. In the case of `CNCCCCOc1ccccc1Cc1ccccc1`, the Potency result is “inactive”.

Turning to `Cc1ccc(-c2ncc(Cl)cc2-c2ccc(S(C)(=O)=O)cc2)cn1`, the Potency entry was “inactive”. On to `C/C=C/c1ccc(O)c(OC)c1`, for which the Potency entry is “inactive”. As to `C=C[C@@]1(C)CC(=O)[C@]2(O)[C@@]3(C)[C@@H](O)CCC(C)(C)[C@@H]3[C@H](O)[C@H](OC(C)=O)[C@@]2(C)O1`, the Potency entry is “inactive”. On to `COc1ccc(C(=O)c2ccccc2)c(O)c1`, for which the Potency entry was “inactive”. Regarding `Cc1c[nH]c2ccccc12`, the Potency entry was “inactive”.

As to `CC(C)(C)NC[C@H](O)COc1cccc2c1CCCC2=O`, the Potency entry is “inactive”. Take `CC(=O)Nc1ccc(S(=O)(=O)Nc2ccc([N+](=O)[O-])cc2)cc1`: the Potency result was “inactive”. Turning to `CCc1nn(CCCN2CCN(c3cccc(Cl)c3)CC2)c(=O)n1CCOc1ccccc1`, the Potency result was “inactive”. As for `Cc1cc(NS(=O)(=O)c2ccc(N)cc2)nc(C)n1`, the Potency result is “inactive”. Turning to `CN(C)CCN1C(=O)c2ccccc2N(C)c2ccccc21`, the Potency result is “inactive”. As for `COc1cc(C(=O)NCc2ccc(OCCN(C)C)cc2)cc(OC)c1OC`, the entry is “inactive”; as for `NS(=O)(=O)c1ccc(Cl)c(S(N)(=O)=O)c1`, “inactive”. Consider `CC(C)(C)NC[C@H](O)COc1nsnc1N1CCOCC1`, for which the Potency result was “inactive”. Consider `O=C(Oc1cccc2cccnc12)c1ccccc1`, for which the Potency result was “inactive”.

For the compound `CCCN(CCC)S(=O)(=O)c1ccc(C(=O)O)cc1`, the Potency entry was “inactive”.

Turning to `CCCCNc1ccc(C(=O)OCCOCCOCCOCCOCCOCCOCCOCCOCCOC)cc1`, the Potency result is “inactive”. `CCOc1ccccc1OCCN[C@H](C)Cc1ccc(OC)c(S(N)(=O)=O)c1`: the Potency result is “inactive”. On to `CN(Cc1ccc(C(C)(C)C)cc1)Cc1cccc2ccccc12`, for which the Potency entry was “inactive”.
